Test results published in PubChem BioAssay (NCI).
Compounds without any hit were thinned out: in the full panel of roughly 83,000, 20% have a hit.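 Treatment: one concentration, 48 hours, 96-well format. Scoring: percent growth, with anything below 10 considered active.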 Unmarked numbers belong to inactive results. The source made the active and inactive calls.

tested on: MDA-MB-468 breast; assay: NCI-60 one-dose screen, 48 h (100 = growth as untreated, 0 = no growth, -100 = all killed); conditions: 10 µM unless noted

Row | SMILES | growth
1 | Cc1ccc(/C=N/NC(N)=S)s1 | 101%
2 | CCO/C=N/C1=C(C#N)C(c2ccc(F)cc2)c2sc3c(CC)cccc3c2O1 (stereo not given) | 7.27% (active)
3 | CC(C)OC1=C(Cl)C(=O)c2ccccc2C1=O | 69.1%
4 | CC1=C(C(=O)Nc2nc(-c3ccc(Cl)cc3)cs2)[C@H](c2ccc(O)cc2)NC(=O)N1 | 95%
5 | Cc1ccc(Sc2sc(-c3ccccc3)nc2[P+](c2ccccc2)(c2ccccc2)c2ccccc2)cc1 | -61.8% (active)
6 | Cc1[nH]c2ccccc2c(=O)c1CC=C(Cl)Cl | -43.2% (active)
7 | COc1ccc(CN2c3ccccc3Oc3ccccc32)cc1F | 44.3%
8 | O=C(COc1cc(O)c2c(=O)cc(-c3ccccc3)oc2c1)Nc1ccccc1 | 103%
9 | O=[N+]([O-])c1ccc2[nH]c3nccc(NCc4cccc(Cl)c4)c3c2c1 | 69%
10 | O=C1/C(=C/c2ccc(O)cc2)COc2ccc(O)c(O)c21 | -2.18% (active)
11 | CCc1c(Nc2ccccc2C)nc(N)[nH]c1=O | 105%
12 | CC(=O)n1cc(C=O)c2ccccc21 | 112%
13 | COc1cccc2c1C=CC1(O2)Oc2cccc(OC)c2C=C1C (stereo not given) | 39.5%
14 | COc1cc(C(=O)NC(=S)NCc2ccncc2)cc(OC)c1OC | 94.2%
15 | CC(=O)O[C@H]1CC[C@]2(C)[C@H]3CC=C4[C@@H]5CC(C)(C)CC[C@]5(C(=O)OCC(COC(=O)C(Cl)Cl)(COC(=O)C(Cl)Cl)NC(=O)C(Cl)Cl)CC[C@@]4(C)[C@]3(C)CC[C@H]2C1(C)C | 58.7%
16 | O=C(c1ccc(O)c(C(=O)N2Cc3ccc(OCCC[P+](c4ccccc4)(c4ccccc4)c4ccccc4)cc3C2)c1)N1Cc2cccc(F)c2C1 | 2.97% (active)
17 | C=C(C)[C@@H]1CC[C@]2(C(=O)N3CCN(C)CC3)CC[C@]3(C)[C@H](CC[C@@H]4[C@@]5(C)C/C(=C/c6cccnc6)C(=O)C(C)(C)[C@@H]5CC[C@]43C)[C@@H]12 | 51.5%
18 | Brc1ccc(Br)nn1 | -85.5% (active)
19 | O=C(CCc1nnc(CN(c2ccccc2)c2ccccc2)o1)c1nc2ccccc2[nH]1 | 89.1%
20 | COc1cccc(CC(C)=C(c2ccc(OCCN(C)C)cc2)c2ccc(OCCN(C)C)cc2)c1 | -61.5% (active)

Row | SMILES | growth
21 | Cc1cnc(C(=O)Nc2nc3ccc(S(=O)(=O)Nc4ccc(C5(C(F)(F)F)CC5)cc4)cc3[nH]2)cn1 | -26.2% (active)
22 | Cc1ccc(-c2nnc(COc3ccc(-c4nnc(N)s4)cc3)o2)cc1 | 72.7%
23 | CCC(c1ccccc1)C(CC)c1ccc(O)c(O)c1 (stereo not given) | 90.9%
24 | CC1(C)C(=NO)C(C)(C)C1=NO | 103%
25 | COc1ccc(N2C(=O)C(Oc3ccccc3)C2c2ccc(C)cc2)cc1 (stereo not given) | 122%
26 | CSc1ccc(C(=NNS(=O)(=O)c2ccc(C)cc2)c2ccc(Cl)cc2)cc1 | 112%
27 | CC1CCCCN1S(=O)(=O)c1ccc(CN=C=S)cc1 (stereo not given) | 17.4%
28 | COc1ccc(-c2nn(-c3cccc(NC(=O)c4ccc(Cl)c(Cl)c4)c3)cc2-c2ccncc2)cc1Cl | 73.3%
29 | Nc1ncnc2c1ncn2C1OC(COP(=O)(O)O)C(O)C1O (stereo not given) | 102%
30 | COC1/C=C/OC2(C)Oc3c(C)c(O)c4c(O)c(c(/C=N/Nc5ccc([N+](=O)[O-])cc5[N+](=O)[O-])c(O)c4c3C2=O)NC(=O)C(C)=C/C=C/C(C)C(O)C(C)C(O)C(C)C(OC(C)=O)C1C (stereo not given) | -54.5% (active)
31 | CC1(C)N=C(N)N=C(N)N1c1ccc(OCC(=O)Nc2ccccc2)c(Cl)c1 | 56.8%
32 | IP(CCCCCCCCCCSc1n(Cc2ccc3ccccc3c2)c(-c2ccccc2)c(-c2ccccc2)[n+]1Cc1ccc2ccccc2c1)(c1ccccc1)(c1ccccc1)c1ccccc1 | -75.3% (active)
33 | C[N+](C)(C/C=C/c1ccccc1)Cc1ccccc1 | 78.8%
34 | CCN(CCO)CCNc1ccc(C)c2sc3cc(OC)ccc3c(=O)c12 | 87.7%
35 | O=C1C(Nc2ccc(Cl)cc2)=C(I)C(=O)c2ncccc21 | -72.3% (active)
36 | CCCCc1oc2ccccc2c1C(=O)c1ccc(O)cc1 | 78.4%
37 | CC(C)(C)c1nn(-c2ccccc2)c2c1COCN2Cc1ccc(Cl)cc1 | 89%
38 | Nc1nc2c(c3cnccc13)C(c1ccc(Cl)c(Cl)c1)Cc1cnccc1-2 (stereo not given) | -42.2% (active)
39 | CCCCN(CC)CCCCCCCCCCN1CCCc2cc(OC)ccc21 | 40.8%
40 | CCOC(=O)c1nn(C2CCCCO2)c2ccc(NC(=O)CN3CCOCC3)cc12 (stereo not given) | 107%
